Here are results for 12 compounds from PubChem BioAssay (NCATS).

Assay [1] can be described thus: SW1088 Cancer Cell Toxicity qHTS against the NCATS CANVASS Library (AID 1347350). Note: % is set by controls: 0 for no effect and ±100 for the full control effect; nearly all actives have a fitted effect of over 75% in size. An outline of the steps: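 In this cytotoxicity screen, 1000 cells per well rested 4 hours, then received compound (11 concentrations) for a 72-hour incubation; an ATP-dependent luminescent signal (CellTiter-Glo) was the endpoint.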
Assay [2] in a line: DH5-alpha competent E. coli microbial cell viability qHTS against the NCATS CANVASS Library (AID 1347377). Conditions: outcome: dose series up to 46.1 µM unless noted. An outline of the steps:
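DH5-alpha E. coli suspension (0.9 OD culture diluted to 0.2 OD) exposed to compounds in an 11-point series, overnight at 37C, 5% CO2. Viability read as ATP by BacTiter-Glo luminescence after 20 min at room temperature.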

The nature of assay [3]: qHTS for Activators of p53 Stress Response Pathway screened against the NCATS CANVASS Library (AID 1347388). Note: 0% is about no effect. An outline of the steps:
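Beta-lactamase reporter driven by p53 response elements in HCT-116 cells, read as the 460 nm/530 nm emission ratio after CCF4 loading, following 16 h of exposure to an 11-point series. Cell viability was measured in the same wells by CellTiter-Glo luminescence.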

Assay [4] can be described thus: Secretion counterscreen for inhibitors of the SERCaMP assay screened against the NCATS CANVASS Library (AID 1347390).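 Note: light from luciferase secreted into medium read as a measure of general secretion; % is set by controls: 0 for no effect and ±100 for the full control effect.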 An outline of the steps:
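Counterscreen for secretory-pathway interference: after 4 h attachment, SH-SY5Y-GLuc cells were exposed 20 hours to compounds (final 0.001 - 77 uM), then coelenterazine added and GLuc luminescence recorded; Brefeldin A served as control.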

Assay [5] in a line: HEK-293 Cancer Cell Toxicity qHTS against the NCATS CANVASS Library (AID 1347355). Note: nearly all actives have a fitted effect of over 65% in size. An outline of the steps:
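Cells were seeded at 1000 per well and allowed to settle 4 hours at 37 degrees C before pin transfer of compounds as an 11-point series. Viability was read by CellTiter-Glo luminescence after 72 hours' exposure.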

Assay [6] in a line: qHTS assay for small molecule disruptors of mitochondrial membrane potential screened against the NCATS CANVASS Library (AID 1347389). Note: % is set by controls: 0 for no effect and ±100 for the full control effect; nearly all actives have a fitted effect of over 60% in size. An outline of the steps:
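HepG2 cells (2,000/well) were plated overnight at 37C, exposed to compound for 1 hr at 37C/5% CO2, then loaded with Mito-MPS dye for 30 min. Depolarization was read as a drop in red (590 nm) to green (535 nm) fluorescence ratio.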

The nature of assay [7]: HPAF-II Cancer Cell Toxicity qHTS against the NCATS CANVASS Library (AID 1347346). Note: % is set by controls: 0 for no effect and ±100 for the full control effect; nearly all actives have a fitted effect of over 55% in size. An outline of the steps:
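HPAF-II cells were seeded at 1000 cells/well, allowed to settle for 4 h at 37 degrees C, then exposed to compounds in an 11-point series for 72 h. Viability was read by CellTiter-Glo luminescence.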

The nature of assay [8]: qHTS for inhibitors of ER calcium dysfunction: SERCaMP assay screened against the NCATS CANVASS Library (AID 1347393).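 For activity change, negative = inhibition: % is set by controls: 0 for no effect and ±100 for the full control effect; lower secreted reporter signal means inhibitor of ER calcium depletion.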 Note: nearly all actives have a fitted effect of over 40% in size. Note: potency is the fitted concentration of half-maximal effect. An outline of the steps: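 Thapsigargin-induced ER calcium depletion drives GLuc-SERCaMP secretion from SH-SY5Y cells; compounds given 16 h beforehand were scored by lowered coelenterazine luminescence after 4 h challenge.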
A short description of assay [9]: qHTS for Antimalaria activity screened against the NCATS CANVASS Library (AID 1347380).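 Note: Plasmodium falciparum strain Dd2 asexual parasites grown in red blood cells; nearly all actives have a fitted effect of over 40% in size.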 An outline of the steps:
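P. falciparum Dd2-infected RBCs (2.5% hematocrit final, 0.3% parasitemia) in Albumax II RPMI were exposed to compounds in an 11-point qHTS series for 72 h at 37C under 5% O2/5% CO2, then lysed with SYBR Green.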

Assay [10] in a line: Primary qHTS for small molecule stabilizers of the endoplasmic reticulum resident proteome: Secreted ER Calcium Modulated Protein (SERCaMP) assay (AID 1508630). Note: % is set by controls: 0 for no effect and ±100 for the full control effect. An outline of the steps:
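GLuc-SERCaMP-expressing SH-SY5Y cells, pretreated 16 h with compound, are challenged with thapsigargin to empty ER calcium stores; after 4 h, coelenterazine is added directly to the medium and luminescence is imaged.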

The target of assay [11] is Glucocorticoid receptor (Homo sapiens) (UniProt P04150). Put plainly: GR-GFP Redistribution (AID 450;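 active = compounds whose dose series gives a full or clear partial fitted curve of increased nuclear translocation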; note: potency is the fitted concentration of half-maximal effect). Conditions: U2OS GR-GFP nuclear translocation, laser cytometry, 2 h.
Chain of Glucocorticoid receptor (Homo sapiens) (P04150 whole entry, looked up): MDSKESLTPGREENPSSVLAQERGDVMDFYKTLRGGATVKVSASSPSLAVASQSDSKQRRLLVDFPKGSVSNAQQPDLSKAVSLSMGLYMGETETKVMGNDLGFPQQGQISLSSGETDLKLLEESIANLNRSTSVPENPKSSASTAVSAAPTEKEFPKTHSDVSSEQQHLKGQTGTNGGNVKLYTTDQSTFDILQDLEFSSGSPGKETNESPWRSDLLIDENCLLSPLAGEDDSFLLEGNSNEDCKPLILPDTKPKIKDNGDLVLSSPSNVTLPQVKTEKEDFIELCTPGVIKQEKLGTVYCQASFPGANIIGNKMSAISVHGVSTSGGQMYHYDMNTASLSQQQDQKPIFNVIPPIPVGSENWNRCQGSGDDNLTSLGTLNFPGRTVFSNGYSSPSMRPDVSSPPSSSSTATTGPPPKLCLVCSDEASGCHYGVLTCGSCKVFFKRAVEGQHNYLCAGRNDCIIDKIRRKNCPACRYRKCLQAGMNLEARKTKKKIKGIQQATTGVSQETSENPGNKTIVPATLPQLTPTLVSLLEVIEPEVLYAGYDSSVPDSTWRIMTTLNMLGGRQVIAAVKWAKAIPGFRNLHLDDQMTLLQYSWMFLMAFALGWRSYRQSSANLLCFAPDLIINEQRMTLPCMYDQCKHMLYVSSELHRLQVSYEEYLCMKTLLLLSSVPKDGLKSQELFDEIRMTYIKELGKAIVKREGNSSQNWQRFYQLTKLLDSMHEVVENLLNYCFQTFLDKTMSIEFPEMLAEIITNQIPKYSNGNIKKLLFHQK
For assay [12] the target is unchanged. Put plainly: GR-EFC Redistribution (AID 451; calls by dose curve; note: potency is the fitted concentration of half-maximal effect). Conditions: CHO-K1 GR-EFC translocation, beta-gal luminescence, 2 h. An outline of the steps:
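Translocation of GR-ED fusion to nuclear EA restores b-gal, read by luminescence after 1 h room-temperature detection. Engineered CHO-K1 biosensor cells, 1,000/well, exposed 2 h at 37 C to titrations up to 46 uM final.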

Assay [13] addresses Mitogen-activated protein kinase 10 (Mus musculus) (UniProt Q61831). Put plainly: JNK3 AlphaScreen Assay (AID 530; active = well fitted curve in either direction with a large enough effect, not every such curve was filed as active;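 note: kinase came from lysate of stimulated human HepG2 cells; signal reports phosphorylation of biotinylated GST-cJun 1-79 at Ser73 with 10 µM ATP; % is set by controls: 0 for no effect and ±100 for the full control effect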). An outline of the steps:
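Room-temperature AlphaScreen kinase assay; pre-activated HepG2 lysate as JNK3 source, biotin-GST-cJun(1-79) substrate, 10 uM ATP, compound 15 min preincubation.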

The target in assay [14] is 3',5'-cyclic-AMP phosphodiesterase 4B (Homo sapiens) (UniProt Q07343). Put plainly: qHTS Assay for Inhibitors of PDE-IV (AID 607; active = well fitted activation curve with a large enough effect in the main read-out, with a control signal flat, not every such curve was filed as active; note: % of control where 0% means no effect). An outline of the steps:
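The readout is membrane depolarisation from a cAMP-sensing CNG channel, detected with a potential dye at ex 535/em 590. Cells were HEK293-derived (endogenous PDE-IV) at 1000 cells/well, titrated up to 22.9 uM final.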

In assay [15] the target is Ubiquitin carboxyl-terminal hydrolase 1 (Homo sapiens) (UniProt O94782). Put plainly: Inhibitors of USP1/UAF1: Pilot qHTS (AID 504865).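 For activity change, negative = inhibition: rhodamine fluorescence freed from ubiquitin-rhodamine substrate followed over time; top concentration of the series differs between compounds; % is set by controls: 0 for no effect and ±100 for the full control effect.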 Note: nearly all actives have a fitted effect of over 35% in size. Note: potency is the fitted concentration of half-maximal effect. An outline of the steps: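 Deubiquitinase activity followed as kinetic rhodamine fluorescence release from 150 nM Ub-Rho. 1 nM USP1/UAF1 with compound, after 15 min room-temperature preincubation, in HEPES pH 7.8 buffer containing TCEP, EDTA, BSA and Tween-20.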
Chain of Ubiquitin carboxyl-terminal hydrolase 1 (Homo sapiens) (O94782 whole entry, looked up): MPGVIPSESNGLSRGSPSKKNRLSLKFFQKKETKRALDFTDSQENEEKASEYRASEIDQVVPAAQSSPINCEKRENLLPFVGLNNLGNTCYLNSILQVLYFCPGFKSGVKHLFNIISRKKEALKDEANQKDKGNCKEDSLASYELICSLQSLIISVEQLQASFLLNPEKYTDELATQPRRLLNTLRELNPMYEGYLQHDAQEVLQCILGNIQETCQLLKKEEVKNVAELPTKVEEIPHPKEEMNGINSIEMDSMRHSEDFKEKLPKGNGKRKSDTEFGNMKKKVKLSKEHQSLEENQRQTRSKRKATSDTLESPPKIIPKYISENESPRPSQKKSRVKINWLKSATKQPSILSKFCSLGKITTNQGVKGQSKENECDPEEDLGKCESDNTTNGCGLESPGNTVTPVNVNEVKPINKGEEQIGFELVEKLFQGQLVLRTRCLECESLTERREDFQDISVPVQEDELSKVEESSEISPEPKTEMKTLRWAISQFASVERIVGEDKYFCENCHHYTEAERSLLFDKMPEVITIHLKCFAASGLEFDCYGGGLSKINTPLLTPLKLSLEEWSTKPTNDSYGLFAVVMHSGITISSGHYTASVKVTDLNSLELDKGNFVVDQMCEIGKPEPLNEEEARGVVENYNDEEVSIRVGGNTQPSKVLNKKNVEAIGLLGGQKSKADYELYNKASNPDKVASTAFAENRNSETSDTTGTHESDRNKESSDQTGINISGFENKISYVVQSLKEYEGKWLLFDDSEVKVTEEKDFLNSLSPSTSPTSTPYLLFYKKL

Assay [16] deals with DNA dC->dU-editing enzyme APOBEC-3G (Homo sapiens) (UniProt Q9HC16). Put plainly: qHTS for inhibitors of Vif-A3G interactions: Validation (AID 588379). Note: 0% is about no effect. An outline of the steps:
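HeLa cells stably expressing Vif and A3G-eYFP, 700 cells/well, incubated overnight at 37 deg C, then exposed to compound overnight at 37 deg C. Inhibition of Vif-mediated degradation read as increased yellow fluorescence (Ex 488/Em 500-530) by laser-scanning cytometry.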

Assay [17] can be described thus: qHTS Assay for Lipid Storage Modulators (AID 1519; calls by dose curve). The note with it: Drosophila S3 cells, BODIPY lipid droplet/cell ratio, laser cytometry, cells loaded with oleic acid. An outline of the steps:
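Cells seeded at 5,000 per well were treated with compounds over a concentration series and loaded with oleic acid (400 uM, as added). Lipid droplet fluorescence (488 nm excitation, 500-530 nm channel) was read by laser-scanning cytometry and normalized to 20 uM Triacsin C.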

Inconclusive results are not listed. The source made the active and inactive calls. Unless noted, calls come from the whole dose curve; as a rule, active = well fitted curve in the direction sought with a large enough effect; inconclusive = small, poorly fitted or top-dose-only effect, or another doubt; inactive = no such curve, though single readings can be large; an effect the other way counts as inactive or inconclusive. Non-standard residues stand in square brackets, D forms with d. Residues, ends and D or L forms follow the SMILES beside them. Bounds are passed on as bounds.

Chain of DNA dC->dU-editing enzyme APOBEC-3G (Homo sapiens) (Q9HC16 whole entry, looked up): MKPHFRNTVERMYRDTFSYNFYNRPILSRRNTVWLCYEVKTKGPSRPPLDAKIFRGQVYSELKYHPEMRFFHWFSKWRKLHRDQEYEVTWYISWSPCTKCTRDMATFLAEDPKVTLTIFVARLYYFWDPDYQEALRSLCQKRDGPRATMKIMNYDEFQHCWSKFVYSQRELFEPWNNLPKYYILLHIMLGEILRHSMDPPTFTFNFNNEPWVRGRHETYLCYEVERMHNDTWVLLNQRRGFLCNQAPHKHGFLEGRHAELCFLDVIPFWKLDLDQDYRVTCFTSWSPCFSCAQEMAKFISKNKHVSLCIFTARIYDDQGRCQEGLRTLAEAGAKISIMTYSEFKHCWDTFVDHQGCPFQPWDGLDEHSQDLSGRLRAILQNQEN
Chain of 3',5'-cyclic-AMP phosphodiesterase 4B (Homo sapiens) (Q07343 whole entry, looked up): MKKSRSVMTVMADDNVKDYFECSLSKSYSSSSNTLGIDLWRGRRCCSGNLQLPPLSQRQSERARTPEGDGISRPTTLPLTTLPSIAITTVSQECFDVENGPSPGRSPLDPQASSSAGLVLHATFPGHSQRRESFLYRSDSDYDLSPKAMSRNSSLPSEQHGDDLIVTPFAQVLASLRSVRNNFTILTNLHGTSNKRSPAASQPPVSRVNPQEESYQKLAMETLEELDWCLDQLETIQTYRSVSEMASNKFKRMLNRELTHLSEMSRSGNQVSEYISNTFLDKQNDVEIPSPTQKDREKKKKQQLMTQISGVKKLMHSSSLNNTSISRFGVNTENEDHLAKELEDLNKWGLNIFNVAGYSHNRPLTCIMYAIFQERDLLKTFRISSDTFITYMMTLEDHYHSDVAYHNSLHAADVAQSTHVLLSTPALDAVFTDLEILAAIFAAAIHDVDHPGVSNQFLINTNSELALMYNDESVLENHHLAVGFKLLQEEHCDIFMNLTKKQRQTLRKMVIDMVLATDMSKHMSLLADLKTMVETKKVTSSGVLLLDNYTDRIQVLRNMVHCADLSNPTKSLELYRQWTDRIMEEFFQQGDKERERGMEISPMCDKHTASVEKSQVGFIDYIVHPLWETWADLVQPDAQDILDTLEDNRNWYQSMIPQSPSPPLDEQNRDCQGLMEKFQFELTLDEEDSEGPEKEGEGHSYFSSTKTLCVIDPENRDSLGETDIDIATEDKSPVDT

Take `COc1c(O)cc2oc(-c3ccccc3)cc(=O)c2c1O`: the Potency entry in assay [1], in [3] and in assay [4] was “inactive” each time. Besides, in assay [2], the compound was classed as inactive.
As for `O=C(O)CC1OCc2c(O)cccc21` (centres undefined), the Potency entry in assay [5], in [3] and in [6] was “inactive” each time. The outcome in [2] was inactive.
With `CC1C(=O)C23CCC1C[C@]21O[C@@H]2C(C)(C)C=CC(=O)[C@@]23COC1=O` (some centres undefined), the Potency result in assay [5], in assay [3] and in assay [4] was “inactive” throughout. The call in [2] was inactive.
With `C[C@@H](CCC[C@]1(C)C(=O)C=C[C@]23C[C@H]4C[C@H](O[C@@]4(C)C2)C31)C(=O)N[C@@H](CO)C(=O)O` (some centres undefined), the Potency result in assay [7], in assay [3], in [6], in [4] and in [8] was “inactive” throughout.
Regarding `C/C=C/c1cc(OC)c2c(c1)[C@@H](C)[C@H](c1ccc(O)c(OC)c1)O2`, the Potency result in [7], in [1], in [5], in assay [9] and in assay [3] was “inactive” throughout. In assay [2], the compound was classed as inactive. The Potency in [8] is 24.3 µM (active).
Regarding `CCCCC/C=C\C/C=C\CCCCCCCC(=O)O[C@@H](CO)COC(=O)CCCCCCCCCCCCCCCCC`, the activity change, negative = inhibition in [10] is 6.55% [at 3.88 µM] (inactive).
`CCC(=O)NC1Cc2ccccc2C(c2ccccc2)C1` (centres undefined): the Potency entry in assay [10] was “inactive”.
`Cc1[nH]c(/C=C2/C(=O)Nc3ccc(S(=O)(=O)Cc4c(Cl)cccc4Cl)cc32)c(C)c1C(=O)N1CCCC1CN1CCCC1` (centres undefined): in assay [10], the Potency result was “inactive”.
For the compound `O=C(O)COc1cccc(-c2ocnc2-c2nc(-c3ccccc3)c(-c3ccccc3)o2)c1`, the Potency is > 46 µM (inactive) in assay [11], > 46 µM (inactive) in assay [12] and 39.8 µM (active) in assay [15]. Also, the Potency result in assay [13], in assay [14] and in assay [16] was “inactive” in each case.
Regarding `CSCC[C@H](C=O)NC(=O)[C@H](CC(C)C)NC(=O)[C@H](CC(C)C)NC(C)=O` (Ac-Leu-Leu-[dM]-aldehyde), the Potency in [11] and in [12] was > 46 µM (inactive) throughout. Moreover, the Potency entry in assay [13], in assay [14], in assay [15], in assay [16] and in assay [10] was “inactive” each time.
Consider `Clc1ccc(-c2nc3sccn3c2/C=N/OCc2ccc(Cl)c(Cl)c2)cc1`, for which the Potency entry in assay [10] is “inactive”.
Turning to `C=C[C@@]1(C)CC(=O)[C@@]2(O)[C@@]3(C)[C@@H](O)CCC(C)(C)[C@@H]3[C@H](O)[C@H](OC(C)=O)[C@@]2(C)O1`, the Potency in assay [11] and in [12] was > 46 µM (inactive) throughout. The Potency result in assay [13], in assay [15] and in assay [10] was “inactive” in each case. Moreover, in assay [17] (at 57.5 µM (top of the series)), the activity change, negative = inhibition was -0.114% (inactive). The results for the max response in [17] (measured here: cell count channel max response) and in assay [17] (measured here: lipid channel max response) were 13.9% and 18.7%, respectively.
